The results in this text go back to PubChem BioAssay (Tox21).

Each structure is given as a SMILES string. Several values for one entry are separate records, joined by “and”; a condition that tells them apart may be missing. Equal values may be shown once. Records with an inconclusive call do not appear. The source holds several records for some structures; these can differ, active in one and inactive in another. Activity calls are given as the source filed them. Unless noted, calls follow the shape of the dose curve; as a rule, active = well fitted curve in the direction sought with a large enough effect in the repeat runs; inconclusive = weak or mixed curves; inactive = no such curve, though single readings can be large; an effect the other way counts as inactive or inconclusive.

Test [1] can be described thus: qHTS assay to identify small molecule antagonists of the estrogen related receptor (ERR) signaling pathway from Tox21 library - cell viability counter screen (AID 1224834). Also: nearly all actives have a fitted effect of over 30% in size. Also: potency is read from the fitted curve at half-maximal effect. The gist of the method: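 Seeded ERR cells were rested 6 h at 37 C/5% CO2 before compounds, positive and negative controls or DMSO were added. Incubation continued for 17.5 h, and viability was then quantified by CellTiter-Fluor fluorescence.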
(In general: qHTS replaces the single test concentration by a dilution series.)

The target of test [2] is Luciferin 4-monooxygenase (Photinus pyralis) (UniProt P08659). The experiment in a line: qHTS assay to identify small molecule inhibitors of firefly luciferase (AID 1224835). Also: nearly all actives have a fitted effect of over 25% in size. Also: potency is read from the fitted curve at half-maximal effect. A digest of the protocol:
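Biochemical qHTS: compounds run as interplate titrations against purified firefly enzyme, with D-luciferin and ATP each at its KM concentration. Light output recorded by CCD imaging.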

The nature of test [3]: qHTS assay to identify small molecule agonists of the constitutive androstane receptor (CAR) signaling pathway - cell viability counter screen (AID 1224836). Also: nearly all actives have a fitted effect of over 45% in size. Also: potency is read from the fitted curve at half-maximal effect. A digest of the protocol: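 23 h treatment, 37 C, 5% CO2. Cell line: HepG2 stably expressing hCAR with a CYP2B6-2.2kb construct. Co-treatment: PK11195, 0.75 uM final. Read-out: CellTiter-Fluor fluorescence intensity.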

The nature of test [4]: qHTS assay to identify small molecule antagonists of the constitutive androstane receptor (CAR) signaling pathway - cell viability counter screen (AID 1224837). Also: nearly all actives have a fitted effect of over 45% in size. Also: potency is read from the fitted curve at half-maximal effect. The gist of the method: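 To flag cytotoxic false antagonists, HepG2 hCAR/CYP2B6-2.2kb cells were treated 23 hr with 15-concentration compound series and 50 nM CITCO at 37 C/5% CO2; CellTiter-Fluor fluorescence was the measured end point.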

In test [5] the target is Nuclear receptor subfamily 1 group I member 3 (Homo sapiens) (UniProt Q14994). Kind of test: qHTS assay to identify small molecule antagonists of the constitutive androstane receptor (CAR) signaling pathway (AID 1224838).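 Also: HepG2 cells stably expressing hCAR with CYP2B6 luciferase reporter stimulated by CITCO; nearly all actives have a fitted effect of over 40% in size.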 Also: potency is read from the fitted curve at half-maximal effect. A digest of the protocol:
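Human hepatoma HepG2 cells expressing hCAR and a CYP2B6 promoter (2.2 kb) luciferase construct; compound titration (15 points) with 50 nM CITCO final, 24 h at 37 C/5% CO2; luminescence via ONE-Glo after 30 min at room temperature.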

For test [6] the target is unchanged. Kind of test: qHTS assay to identify small molecule agonists of the constitutive androstane receptor (CAR) signaling pathway (AID 1224839). Also: nearly all actives have a fitted effect of over 15% in size. Also: potency is read from the fitted curve at half-maximal effect. A digest of the protocol:
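Compounds tested at 15 concentrations on HepG2 cells stably harbouring hCAR and CYP2B6-2.2kb reporter constructs, co-treated with PK11195 (0.75 uM final), 24 h at 37 C; luminescent reporter signal quantified.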

Test [7] is described as follows: qHTS assay to identify small molecule antagonists of the estrogen related receptor signaling pathway with the pleiotropic PPARgamma coactivator (PGC) from Tox21 10K library - cell viability counter screen (AID 1224840; active = well fitted cell-killing curve with a large enough effect in the repeat runs, not every such curve was filed as active; also: nearly all actives have a fitted effect of over 40% in size; also: potency is read from the fitted curve at half-maximal effect). A digest of the protocol: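 Seeded PGC/ERR cells (2,000/well, 6 h, 37 C/5% CO2) get compound by pin tool; 17.5 h incubation at 37 C; CellTiter-Fluor added, 30 min, fluorescence measured.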

Test [8] is described as follows: qHTS assay to identify small molecule antagonists of the estrogen related receptor signaling pathway with the pleiotropic PPARgamma coactivator (PGC) from Tox21 10K library (AID 1224841; call rule not given here; also: actives are mostly falling curves and most rising ones were filed inactive; nearly all actives have a fitted effect of over 50% in size; also: potency is read from the fitted curve at half-maximal effect). A digest of the protocol:
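Test chemicals dissolved in DMSO were applied to pre-incubated (6 h) PGC/ERR cells at 2,000 cells/well for an 18 h, 37 C treatment; reporter luminescence was then read using One-Glo.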

Test [9] can be described thus: qHTS assay to identify small molecule agonists of the estrogen related receptor signaling pathway with the pleiotropic PPARgamma coactivator (PGC) from Tox21 10K library (AID 1224842). Also: nearly all actives have a fitted effect of over 15% in size. Also: potency is read from the fitted curve at half-maximal effect. A digest of the protocol: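 PGC/ERR reporter cell line, 2,000 cells per well, incubated 6 h at 37 C before 23 nL compound in DMSO was added. After 18 h at 37 C, One-Glo luminescence read following 30 min at room temperature.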

Test [10] concerns the target Thyrotropin receptor (Homo sapiens) (UniProt P16473). The experiment in a line: qHTS assay to identify small molecule agonists of the thyroid stimulating hormone receptor (TSHR) signaling pathway (AID 1224843; calls by dose curve; also: nearly all actives have a fitted effect of over 45% in size). The gist of the method: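 Agonist-mode screen: TSHR HEK293 cells received test chemicals for half an hour at room temperature, then HTRF cAMP detection reagents for one hour prior to fluorescence measurement. Each chemical ran as a 15-concentration series, triplicated.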

Chain of Nuclear receptor subfamily 1 group I member 3 (Homo sapiens) (Q14994 whole entry, looked up): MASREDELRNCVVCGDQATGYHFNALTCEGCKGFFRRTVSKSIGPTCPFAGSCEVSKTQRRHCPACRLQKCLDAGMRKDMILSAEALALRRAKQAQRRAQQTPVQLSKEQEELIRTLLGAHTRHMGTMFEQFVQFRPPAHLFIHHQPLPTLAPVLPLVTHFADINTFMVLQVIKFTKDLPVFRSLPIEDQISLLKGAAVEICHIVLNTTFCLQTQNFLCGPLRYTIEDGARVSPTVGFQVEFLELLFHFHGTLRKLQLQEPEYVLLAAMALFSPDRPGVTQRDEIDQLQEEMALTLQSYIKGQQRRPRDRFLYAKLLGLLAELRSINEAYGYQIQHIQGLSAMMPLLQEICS
Chain of Luciferin 4-monooxygenase (Photinus pyralis) (P08659 whole entry, looked up): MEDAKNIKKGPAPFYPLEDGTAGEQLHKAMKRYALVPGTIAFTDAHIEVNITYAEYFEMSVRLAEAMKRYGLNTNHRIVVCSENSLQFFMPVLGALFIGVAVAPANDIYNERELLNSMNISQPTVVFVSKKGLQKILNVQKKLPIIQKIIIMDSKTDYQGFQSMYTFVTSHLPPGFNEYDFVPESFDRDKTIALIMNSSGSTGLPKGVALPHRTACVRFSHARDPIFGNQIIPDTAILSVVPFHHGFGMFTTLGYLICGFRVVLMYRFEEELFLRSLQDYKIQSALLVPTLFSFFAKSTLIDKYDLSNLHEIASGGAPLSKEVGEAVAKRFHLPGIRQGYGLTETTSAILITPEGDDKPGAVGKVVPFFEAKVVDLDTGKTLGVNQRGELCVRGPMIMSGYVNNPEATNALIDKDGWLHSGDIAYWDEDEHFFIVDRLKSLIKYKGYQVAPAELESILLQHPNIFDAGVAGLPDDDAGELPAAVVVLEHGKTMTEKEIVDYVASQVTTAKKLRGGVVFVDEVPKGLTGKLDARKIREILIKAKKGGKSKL
Chain of Thyrotropin receptor (Homo sapiens) (P16473 whole entry, looked up): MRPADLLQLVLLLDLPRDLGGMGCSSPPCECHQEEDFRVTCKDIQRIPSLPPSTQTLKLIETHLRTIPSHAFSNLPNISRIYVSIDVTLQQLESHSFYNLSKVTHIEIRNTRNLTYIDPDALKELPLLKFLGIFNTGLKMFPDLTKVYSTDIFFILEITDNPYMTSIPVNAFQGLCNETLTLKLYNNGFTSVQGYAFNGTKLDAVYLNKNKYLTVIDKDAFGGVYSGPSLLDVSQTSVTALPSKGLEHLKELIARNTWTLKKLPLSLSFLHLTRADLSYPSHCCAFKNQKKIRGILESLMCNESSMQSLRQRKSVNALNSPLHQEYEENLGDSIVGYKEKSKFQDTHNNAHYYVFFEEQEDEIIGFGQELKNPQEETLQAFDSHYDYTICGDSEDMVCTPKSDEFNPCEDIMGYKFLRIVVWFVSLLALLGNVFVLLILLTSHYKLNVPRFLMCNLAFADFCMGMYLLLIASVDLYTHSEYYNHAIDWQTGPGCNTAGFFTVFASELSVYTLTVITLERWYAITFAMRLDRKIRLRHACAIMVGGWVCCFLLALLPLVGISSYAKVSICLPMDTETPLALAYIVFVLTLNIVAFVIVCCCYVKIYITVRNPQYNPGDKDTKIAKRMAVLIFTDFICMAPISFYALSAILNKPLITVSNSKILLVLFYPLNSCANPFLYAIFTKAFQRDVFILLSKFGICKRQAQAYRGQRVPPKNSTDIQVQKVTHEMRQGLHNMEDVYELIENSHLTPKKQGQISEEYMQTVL

As to `CCOc1cc(Oc2ccc(C(F)(F)F)cc2Cl)ccc1[N+](=O)[O-]`, the Potency result in test [1], in test [2], in test [3], in test [4], in test [5] and in test [6] was “inactive” each time. Moreover, the Potency result in [7] and in [9] was “inactive” throughout. Further, the Potency in test [8] was 55.1 µM (active) and inactive.

With `CCCCNC(=O)n1c(NC(=O)OC)nc2ccccc21`, the Potency result in test [1], in test [3], in [4], in [5], in test [7] and in test [10] was “inactive” throughout. Besides, the Potency in [2] was 63 µM (active); in test [6] it was 54.2 µM (active).

Regarding `C=CC(=O)OCCO`, the Potency entry in test [1], in test [2], in [3], in test [4], in test [5] and in test [6] was “inactive” each time. Also, the Potency entry in test [7] and in test [10] was “inactive” throughout.

With `CCCCC(CC)COC(=O)Cl` (stereo not given), the Potency result in test [1], in test [2], in test [3], in [4], in [5] and in test [6] was “inactive” in each case. Moreover, the Potency entry in test [7], in [8], in test [9] and in [10] was “inactive” throughout.

As to `c1nc[nH]n1`, the Potency result in test [1], in [2], in [3], in test [4], in test [5] and in [6] was “inactive” in each case. Also, the Potency result in test [7], in [8], in [9] and in [10] was “inactive” each time.

On to `CCC(C)(c1ccc(O)cc1)c1ccc(O)cc1`, for which the Potency in [1] is 68.5 µM (active); in [6] it was 4.85 µM (active) and 3.06 µM (active); in [8], 48.5 µM (active). Besides, the Potency result in test [2], in test [3], in test [4], in [5], in test [7] and in test [9] was “inactive” each time. Besides, in test [10], the Potency result is “inactive”.

As for `C#C[C@]1(O)CC[C@H]2[C@@H]3CCC4=CC(=O)CC[C@]4(C)[C@H]3CC[C@@]21C`, the Potency entry in test [1], in test [2], in [3], in test [4], in [5] and in [6] was “inactive” throughout. The Potency result in test [7] and in [10] was “inactive” throughout.

For the molecule `O=c1oc2ccccc2c(O)c1C(CC(O)c1ccc(-c2ccc(Br)cc2)cc1)c1ccccc1` (stereo not given), the Potency result in test [1], in test [2], in [3], in test [4], in test [5] and in test [6] was “inactive” each time. In addition, the Potency entry in test [7] is “inactive”.

`NNC(N)=S`: the Potency in [1] is 22.5 µM (active); in test [4], 63.5 µM (active); in test [5], 63.5 µM (active); in [8] it was 31.8 µM (active) and inactive. Besides, the Potency entry in [2], in [3], in test [6], in test [7], in [9] and in [10] was “inactive” throughout.

Regarding `O=[N+]([O-])c1ccc(O)c([N+](=O)[O-])c1`, the Potency in test [1] was 27.4 µM (active) and 27.3 µM (active); in test [3], 30.8 µM (active); in test [4] it was 30.8 µM (active); in test [7], 30.8 µM (active) and 27.3 µM (active); in test [8] it was 30.8 µM (active) and 21.7 µM (active). The Potency result in test [2], in [5], in test [6], in test [9] and in test [10] was “inactive” in each case.

Turning to `Nc1c(Cl)cc([N+](=O)[O-])cc1Cl`, the Potency entry in test [1], in test [2], in [3], in test [4], in test [5] and in test [6] was “inactive” in each case. In addition, the Potency result in [7] and in test [9] was “inactive” each time. Besides, in [8], the Potency is 48.9 µM (active) and 27.3 µM (active).

As to `COP(=O)(OC)OC`, the Potency entry in [1], in test [2], in [3], in [4], in test [6] and in [7] was “inactive” each time. Further, the Potency entry in [8], in test [9] and in test [10] was “inactive” in each case. For the same molecule, in [5], the Potency is 30.9 µM (active) and inactive.

On to `Cc1c(COC(=O)[C@@H]2[C@H](/C=C(\Cl)C(F)(F)F)C2(C)C)cccc1-c1ccccc1`, for which the Potency entry in test [1], in test [2], in test [3], in test [4], in [6] and in [7] was “inactive” in each case. Further, the Potency in test [5] is 53.2 µM (active) and inactive.

On to `O=S(=O)(Oc1ccc(Cl)cc1)c1ccc(Cl)cc1`, for which the Potency entry in test [1], in test [2], in test [3], in test [4], in test [5] and in test [7] was “inactive” each time. For the same molecule, the Potency entry in [8], in test [9] and in test [10] was “inactive” in each case. The Potency in test [6] was 69.5 µM (active) and 48.6 µM (active).

Take `CC(C)(C)c1ccccc1O`: the Potency result in [1], in test [2], in [3], in test [4], in [5] and in test [6] was “inactive” in each case. In test [7], the Potency result was “inactive”.

Turning to `CC(C)C(=O)OCC(C)(C)C(OC(=O)C(C)C)C(C)C` (stereo not given), the Potency entry in test [1], in test [2], in test [3], in test [4], in test [5] and in test [6] was “inactive” throughout. For the same molecule, the Potency result in test [7], in test [8], in test [9] and in test [10] was “inactive” throughout.

As to `Cc1cccc(N)c1N`, the Potency entry in test [1], in [3], in test [4], in [5], in test [7] and in test [8] was “inactive” in each case. For the same molecule, the Potency entry in test [10] is “inactive”. Further, the Potency in test [2] is 30.6 µM (active); in test [6] it was 59.1 µM (active) and 54.5 µM (active); in test [9], “inactive and 15.4 µM (active)”.

As to `N#CCCCl`, the Potency entry in test [1], in test [2], in test [3], in test [4], in test [5] and in [6] was “inactive” throughout. Also, the Potency result in test [7] and in test [10] was “inactive” throughout.

As for `c1ccc(P(c2ccccc2)c2ccccc2)cc1`, the Potency result in test [1], in [2], in test [3], in test [4], in [5] and in test [7] was “inactive” throughout. In addition, the Potency entry in test [10] was “inactive”.

Consider `ClC1C(Cl)C(Cl)C(Cl)C(Cl)C1Cl` (stereo not given), for which the Potency result in [1], in test [2], in [3], in [4], in test [7] and in [9] was “inactive” each time. Further, in [8], the Potency entry is “inactive and 68.6 µM (active)”.
